Shown are actives, neighbours in structure and some others; about 19% of the full set was active somewhere.
DT40 TDP1 no CPT: qHTS for Inhibitors of human tyrosyl-DNA phosphodiesterase 1 (TDP1): qHTS in cells in absence of CPT; DT40 Tdp1-/- hTDP1 cells, no CPT, ATP luminescence, 48 h; Potency, µM (titrated, usually from 46.2 µM), for the others: at the top dose activity change, negative = growth inhibition, hits mostly inhibitors; actives 15% (n = 420,000); note: potency is the fitted concentration of half-maximal effect; nearly all actives have a fitted effect of over 55% in size
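Cells were dispensed at 400 per well, compounds added by pin tool, plates incubated ≥48 hr at 37 °C, then CellTiter-Glo added for 30 min at room temperature before luminescence reading. Line: DT40 Tdp1-/- complemented with hTDP1; camptothecin omitted.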
ELG1 DNA repair: qHTS screen for small molecules that inhibit ELG1-dependent DNA repair in human embryonic kidney (HEK293T) cells expressing luciferase-tagged ELG1 | HEK293T ELG1-luciferase reporter, luminescence, 16 h; DNA damage induced by 5-fluorouridine | Potency, µM (series often up to 46.1 µM), without a hit: at the highest dose activity change, negative = inhibition, most hits filed as inhibitors | actives 2.3% (n = 330,000); note: potency is the fitted concentration of half-maximal effect; nearly all actives have a fitted effect of over 55% in size
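Reporter activity after DNA damage by 5-fluorouridine is monitored. Compound-treated cells incubate 16 hr at 37 °C, then ONE-Glo is added for 30 min before luminescence reading.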
IL1B secr inh: qHTS for Inhibitors of Inflammasome Signaling: IL-1-beta AlphaLISA Primary Screen; THP-1 LPS/ATP IL-1B secretion, AlphaLISA, 16 h; stronger effect = lower value; activity change, % at 57.5 µM; actives 4.7% (n = 360,000); AID 743279, 2014; in the data active = activity change below about -50%; inconclusive = mostly about -30% to -49%
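THP-1 cells pretreated 1 hr with compounds (up to 57.5 uM final), then stimulated with LPS (250 ng/mL final) plus ATP (1.25 mM final); secreted IL-1B measured by AlphaLISA after 16 hr, decreased signal indicating inhibition.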
Giardia kill: Small Molecules that selectively kill Giardia lamblia: qHTS. Giardia lamblia trophozoite viability. activity change, % at 7.66 µM, hits read low. actives 0.15% (n = 340,000). AID 540267, 2011; in the data active = activity change below about -80%; inconclusive = between about -30% and that limit;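 note: parasites exposed to compound for two days anaerobically before the ATP read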
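Trophozoites 100 cells/well + cpd; 48 hrs, 37 deg C, anaerobic. ATPLite 1-Step added, 15-30 min RT, luminescence read (ATP-based viability).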
TDP1 inh: qHTS Assay for Inhibitors of Tyrosyl-DNA Phosphodiesterase (TDP1) | Tyrosyl-DNA phosphodiesterase 1 (Homo sapiens), Q9NUW8 | recombinant TDP1, AlphaScreen DNA substrate cleavage | Potency, µM (series often up to 130 µM), for inactives: at the top dose activity change, negative = inhibition, usual class: inhibitors | actives 0.28% (n = 350,000); note: potency is the fitted concentration of half-maximal effect; nearly all actives have a fitted effect of over 40% in size
Target sequence (Q9NUW8 whole entry, looked up): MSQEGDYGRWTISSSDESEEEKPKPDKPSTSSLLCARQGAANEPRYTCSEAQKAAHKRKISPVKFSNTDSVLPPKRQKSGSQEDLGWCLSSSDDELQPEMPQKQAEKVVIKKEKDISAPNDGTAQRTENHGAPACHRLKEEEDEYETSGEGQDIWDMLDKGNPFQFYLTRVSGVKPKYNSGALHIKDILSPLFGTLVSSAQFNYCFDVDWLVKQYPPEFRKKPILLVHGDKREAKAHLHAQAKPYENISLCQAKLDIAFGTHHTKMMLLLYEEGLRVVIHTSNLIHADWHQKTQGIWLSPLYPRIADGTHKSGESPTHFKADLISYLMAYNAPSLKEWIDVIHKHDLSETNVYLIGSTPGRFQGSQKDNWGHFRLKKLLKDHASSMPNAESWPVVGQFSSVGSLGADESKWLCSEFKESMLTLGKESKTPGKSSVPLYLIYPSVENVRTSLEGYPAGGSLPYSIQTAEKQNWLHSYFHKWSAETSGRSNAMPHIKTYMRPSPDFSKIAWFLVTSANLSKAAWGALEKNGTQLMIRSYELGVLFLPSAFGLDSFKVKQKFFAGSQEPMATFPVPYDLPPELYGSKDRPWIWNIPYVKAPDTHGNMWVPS
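Signal: AlphaScreen proximity between streptavidin donor and anti-FITC acceptor beads on intact substrate. Reaction: Tdp1 1 nM, substrate 15 nM final, 5 min RT after 15 min compound preincubation.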
DT40 TDP1 CPT: qHTS for Inhibitors of human tyrosyl-DNA phosphodiesterase 1 (TDP1): qHTS in cells in presence of CPT; chicken DT40 Tdp1-/-;hTDP1 cells + 20 nM CPT, ATP luminescence, 48 h; Potency, µM (top dose mostly 46.2 µM), for inactives: at the highest dose activity change, negative = growth inhibition, most hits filed as inhibitors; actives 12% (n = 420,000); note: potency is the fitted concentration of half-maximal effect; nearly all actives have a fitted effect of over 55% in size
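Cell growth measured by CellTiter-Glo luminescence after a minimum 48 h, 37 C compound exposure with 20 nM CPT in Tdp1-knockout DT40 cells stably expressing hTDP1, seeded 400/well; qHTS titration format.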
Starred values were filed as active, the others as inactive; ? = inconclusive; . = no result shown; [ ] = remark or other dose. Unless noted, calls come from the whole dose curve; as a rule, active = well fitted curve in the direction sought with a large enough effect; inconclusive = small, poorly fitted or top-dose-only effect, or another doubt; inactive = no such curve, though single readings can be large; an effect the other way counts as inactive or inconclusive. % is set by controls: 0 for no effect and ±100 for the full control effect.

SMILES | DT40 TDP1 no CPT | ELG1 DNA repair | IL1B secr inh | Giardia kill | TDP1 inh | DT40 TDP1 CPT
Cc1ccccc1-c1nc2scc(CCNS(=O)(=O)c3ccccc3)n2n1 | ? | . | . | . | 6.5% | ?
O=C(NC1CC(=O)N(c2cccc(F)c2)C1)c1ccc(S(=O)(=O)N2CCCCC2)cc1 (configuration not stated) | -22.6% | . | . | . | -5.2% | -18.1%
Cc1cccc(NC(=O)Cn2nc(-c3ccco3)ccc2=O)c1C | 9.8% | 0.2% | 9.6 | -14.0 | 12.4% | 0.9%
COc1ccc(N(C)C(=O)c2cc3c(s2)-c2c(C)cccc2OC3)c(OC)c1 | 20.6µM* | 23.1µM* | -7.0 | 31.4 | 5.2% | ?
Clc1ccc(OCCOCCN2CCc3ccccc3C2)c(Cl)c1 | 23.1µM* | -2.3% | -82.5* | 14.8 | -0.6% | ?
CCC(=O)N1CCCc2cc(S(=O)(=O)N3CCC(C(=O)Nc4ccc(C#N)cc4)CC3)ccc21 | ? | . | . | . | 0.0% | 18.4µM*
COc1ccc(/C=N/NC(=O)c2c(C)nc3ccc(Cl)cn23)cc1OC | 8.2µM* | -19.7% | 48.5 | 2.0 | . | 11.6µM*
COCC(=O)N(CCc1ccc(OC)c(OC)c1)Cc1cc2cc(C)ccc2nc1Cl | ? | 16.4µM* | 6.6 | 1.1 | 5.3% | ?
CCn1c2ccccc2c2cc(C3C(C#N)=C(C)NC(C)=C3C#N)ccc21 | -25.6% | 1.5% | 16.0 | 10.1 | -1.0% | -4.8%
COc1ccc(C(CNC(=O)c2oc3ccc(C)cc3c2C)N2CCCCC2)cc1 (configuration not stated) | ? | -1.8% | 9.7 | 25.8 | 2.6% | 20.6µM*
CCCCC(NC(C)=O)c1nc2ccccc2n1CCCC (configuration not stated) | 2.06µM* | -7.3% | -17.5 | 0.1 | -5.6% | 4.11µM*
O=C(O)CSc1nnc(-c2ccc(O)cc2)o1 | . | . | . | . | 4.5% | .
Cc1nc2ccccc2n1CC(=O)NC1CCCCCC1 | 13µM* | 14.6µM* | 0.0 | -6.6 | -1.2% | 11.6µM*
CCOC(=O)N1CCc2c(sc3c2c(=O)n(-c2ccccc2C(F)(F)F)c(=O)n3Cc2ccccc2C)C1 | ? | . | . | . | 1.3% | 18.4µM*
O=C1C2CCCCC2C(=O)N1c1cccc(OS(=O)(=O)c2ccccc2)c1 (configuration not stated) | -5.2% | 0.8% | 15.0 | 6.8 | -2.7% | 1.2%
COc1ccc2c(c1)C(=O)[C@H](OC(=O)NS(=O)(=O)c1ccc(C)cc1)[C@@H](c1ccc(OC)c(Br)c1)O2 | . | . | . | . | 5.6% | .
CC(=O)c1ccc(NC(=O)Cn2cnc3nc4c(cc3c2=O)CC(C)CC4)cc1 (configuration not stated) | -5.3% | . | . | . | -0.6% | -24.0%
Cc1ccccc1-c1cc2nc(Nc3ccc(F)cc3)n(C)c(=O)c2s1 | 23.1µM* | . | -15.5 | . | . | ?
O=c1oc(-c2ccccc2)nc2c1C1(CCCCC1)Cc1ccccc1-2 | -13.0% | 1.4% | -4.5 | 36.0 | -1.9% | -2.6%
C/C(=N\Nc1ccc(Cl)c(C(=O)O)c1)c1ccccn1 | 22.5% | ? | 40.9 | -26.5 | 9.6% | 1.6%
COC(=O)c1cc2c(ccn2-c2ccc(F)cc2)n1Cc1ccc(OC(C)=O)cc1 | ? | 20.6% | 2.2 | 8.0 | -2.6% | ?
O=C(c1ccccc1)N1CCN(CCc2ccccn2)CC1 | -20.9% | -0.4% | -2.3 | -12.4 | -6.8% | -7.4%
Cc1cc(C)n(-c2ccc(C(=O)NCC(c3ccco3)N3CCCC3)cc2)n1 (configuration not stated) | -5.6% | -1.3% | 20.6 | 3.6 | -0.3% | ?
O=C1C(Cc2ccccc2)Nc2ncnc(N3CCc4ccccc4C3)c2N1Cc1ccc(Br)cc1 (configuration not stated) | . | -12.6% | . | . | 7.8% | .
COc1cc(NC(=O)Nc2cccn3nc(COCCO)nc23)cc(OC)c1OC | -20.6% | . | -7.3 | . | . | 2.2%
SMILES | DT40 TDP1 no CPT | ELG1 DNA repair | IL1B secr inh | Giardia kill | TDP1 inh | DT40 TDP1 CPT
COc1cccc(C(=O)CC(C#N)c2ccc(F)cc2)c1 (configuration not stated) | 11.4% | 1.8% | -1.5 | 26.0 | . | -12.4%
CC(=O)N1CCOc2ccc(S(=O)(=O)NCC3CCC(C(=O)Nc4ccc(C)cn4)CC3)cc21 (configuration not stated) | 13µM* | 5.17µM* | -7.8 | 37.2 | 1.8% | 14.6µM*
CCOC(=O)C(=O)Nc1cc(Cl)ccc1C | 5.6% | 3.0% | 12.2 | -8.6 | 0.0% | 2.0%
COc1ccc(C(=O)NCCn2cc(SCC(=O)Nc3ccc4c(c3)OCCO4)c3ccccc32)cc1OC | 20.6µM* | . | . | . | 11.0% | 14.6µM*
CCOc1cc(/C=N/n2cnnc2)ccc1OCC(=O)Nc1ccccc1OC | 8.2µM* | -5.2% | -4.0 | 21.7 | 7.1% | -8.0%
COC1=C(Nc2ccccc2OC)C(=O)c2ccccc2C1=O | ? | ? | . | -8.6 | . | -4.1%
CC1(C(=O)NCc2cccc(Cl)c2)Cc2c(-c3ccccc3)ccnc2O1 (configuration not stated) | 8.2µM* | . | 19.6 | . | . | 16.4µM*
CCC1(C2CCN(Cc3cccc(Cl)c3)CC2)NC(=O)N(CC2COc3ccccc3O2)C1=O (configuration not stated) | ? | . | . | . | . | -3.8%[9.04 µM]
O=C(CN1CC[n+]2c(-c3ccccc3)csc21)c1ccc(Br)cc1 | 2.06µM* | 16.4µM* | -54.1* | -19.5 | 0.0% | 2.91µM*
COc1cccc(N2CCN(c3ncnc4c3cnn4-c3ccc(C)cc3C)CC2)c1 | 2.59µM* | 3.26µM* | -79.5* | 22.7 | 8.6% | 1.84µM*
COc1cccc(CNC(=O)CCc2cn(Cc3ccccc3Cl)c3ccccc23)c1 | 18.4µM* | . | . | . | 5.1% | ?
CCOC(=O)c1c(C)[nH]c(C(=O)OC(C)C(=O)Nc2ccc(C)cc2)c1C (configuration not stated) | -22.7% | . | -5.5 | . | . | -27.1%
N#CCN1CCN(CC(=O)c2ccc(Br)cc2)CC1 | -4.2% | 4.3% | 8.9 | 6.0 | . | -15.4%
Cc1cccc2c1-c1sc(C(=O)NCc3ccccc3Cl)cc1CO2 | 25.9µM* | . | . | . | . | 16.4µM*
O=[N+]([O-])c1ccc(Nc2nc(N/N=C/c3cccc(F)c3)nc(N3CCCC3)n2)cc1 | 8.2µM* | 4.61µM* | ? | 15.7 | 8.2% | 6.51µM*

High-throughput results: PubChem, National Center for Advancing Translational Sciences (NCATS)
